# Data published in the antibiotic and cytotoxicity screens of Wong et al. (2023).
# The whole screen tested about 39,000 compounds, of which about 3,300 (8.5%) were called active. The full list was thinned out, with actives kept by preference.
# System: HepG2
# Experiment: cytotoxicity call (relative viability < 0.9)
# Conditions: 10 µM
row,SMILES,cytotoxicity call
1,C[C@@H]1CN([C@@H](C)CO)C(=O)c2cccc(NC(=O)CCCCCC(=O)Nc3ccccc3N)c2O[C@H]1CN(C)C(=O)Nc1ccc(C(F)(F)F)cc1,inactive
2,Cc1noc(C)c1S(=O)(=O)Nc1ccc2c(c1)C(=O)N([C@H](C)CO)C[C@@H](C)[C@@H](CN(C)Cc1ccc(C(F)(F)F)cc1)OCCCC[C@H](C)O2,active
3,COc1c(C)c2c(c(O)c1CC=C(C)CCC(=O)O)C(=O)OC2,active
4,COc1cccc(NC(=O)N[C@H]2C=C[C@@H](CC(=O)N3CCN(C)CC3)O[C@H]2CO)c1,inactive
5,C[C@@H]1CN([C@H](C)CO)C(=O)c2cc(NC(=O)Nc3ccc4c(c3)OCO4)ccc2O[C@@H]1CN(C)S(C)(=O)=O,inactive
6,C[C@@H]1CN([C@@H](C)CO)C(=O)c2cccc(NC(=O)Nc3cccc4ccccc34)c2O[C@H]1CN(C)S(=O)(=O)c1ccc(F)cc1,inactive
7,CO[C@@H]1[C@H](O[P@@](=O)(S)OC[C@H]2O[C@@H](n3cnc4c(N)ncnc43)C[C@@H]2O)[C@@H](CO)O[C@H]1n1ccc(=O)[nH]c1=O,active
8,C[C@@H]1CN([C@@H](C)CO)C(=O)c2cc(NS(=O)(=O)c3ccc(Cl)cc3)ccc2O[C@@H](C)CCCCO[C@H]1CN(C)Cc1ccc(C(=O)O)cc1,inactive
9,C[C@@H]1CN([C@H](C)CO)C(=O)Cc2cc(NC(=O)Cc3ccccc3)ccc2O[C@H]1CN(C)Cc1ccc(-c2ccccc2)cc1,inactive
10,C[C@@H]1CN([C@@H](C)CO)C(=O)Cc2cc(NC(=O)CCCCCC(=O)Nc3ccccc3N)ccc2O[C@@H]1CN(C)C(=O)Nc1cccc2ccccc12,inactive
11,C=CC[C@@H](CC(=O)N[C@H](CO)Cc1ccccc1)C(=O)NC[C@H](OC(=O)[C@@H](CC=C)Cc1ccc(F)cc1)c1ccccc1,active
12,Cc1noc(C)c1NC(=O)N(C)C[C@H]1Oc2ccc(NC(=O)c3ccncc3)cc2C(=O)N([C@H](C)CO)C[C@@H]1C,active
13,C[C@H]1CN([C@@H](C)CO)C(=O)c2cccc(NC(=O)Nc3ccc(C(F)(F)F)cc3)c2O[C@H]1CN(C)Cc1ccc(C(F)(F)F)cc1,inactive
14,Cn1c(=O)[nH]c2nnc(-c3ccccn3)nc2c1=O,inactive
15,C[C@](N)(Cc1ccc(O)c(O)c1)C(=O)O,active
16,C[C@@H]1CCCCO[C@H](CN(C)CC2CC2)[C@@H](C)CN([C@H](C)CO)C(=O)c2cc(NC(=O)Nc3ccc(F)cc3)ccc2O1,inactive
17,C[C@@H]1CCCCO[C@@H](CN(C)S(=O)(=O)c2cn(C)cn2)[C@H](C)CN([C@@H](C)CO)C(=O)c2cc(NC(=O)Nc3cccc4ccccc34)ccc2O1,inactive
18,COc1cccc(NC(=O)N(C)C[C@@H]2Oc3ncc(C#Cc4ccncc4)cc3C(=O)N([C@H](C)CO)C[C@@H]2C)c1,inactive
19,CCO[C@H]1CC(C)(C)NC(=S)N1,inactive
20,Cc1noc(C)c1NC(=O)Nc1ccc2c(c1)C(=O)N([C@H](C)CO)C[C@H](C)[C@@H](CN(C)C(=O)Nc1ccccc1)OCCCC[C@H](C)O2,inactive
21,COC(=O)c1cnn2c(=O)cc(C)[nH]c12,inactive
22,C[C@@H]1CCCCO[C@@H](CN(C)C(=O)CCCN(C)C)[C@@H](C)CN([C@H](C)CO)C(=O)c2cc(NS(C)(=O)=O)ccc2O1,inactive
23,C[C@@H]1CN([C@@H](C)CO)C(=O)c2cc(NC(=O)Nc3ccc(F)cc3)ccc2O[C@@H](C)CCCCO[C@H]1CN(C)CC1CCCCC1,active
24,C[C@@H]1CN([C@@H](C)CO)C(=O)c2cccc(NS(=O)(=O)c3ccccc3)c2O[C@@H]1CN(C)Cc1ccc(Oc2ccccc2)cc1,inactive
25,CC(=O)NCC(=O)N1Cc2nccn2C[C@H](Cn2nc(C)nc2C)C1,inactive

row,SMILES,cytotoxicity call
1,C[C@H]1CN([C@@H](C)CO)C(=O)CCCn2nncc2CO[C@@H]1CN(C)C(=O)Nc1ccccc1C(F)(F)F,inactive
2,COc1ccc(NC(=O)N(C)C[C@@H]2OCCCC[C@@H](C)Oc3ccc(NC(=O)c4ccccc4)cc3C(=O)N([C@@H](C)CO)C[C@@H]2C)cc1,inactive
3,CN(C)CC#Cc1ccc([C@@H]2[C@H]3CN(C(=O)CN(C)C)CCCCN3[C@H]2CO)cc1,inactive
4,C[C@@H]1CN([C@H](C)CO)C(=O)c2cc(NC(=O)Nc3cccc4ccccc34)ccc2O[C@@H](C)CCCCO[C@@H]1CN(C)C(=O)NC1CCCCC1,inactive
5,C[C@@H]1CN([C@@H](C)CO)C(=O)Cc2cc(NC(=O)CCC(F)(F)F)ccc2O[C@@H]1CN(C)Cc1ccc(Cl)c(Cl)c1,active
6,COCOC[C@H](C)N1C[C@@H](C)[C@H](CN(C)S(=O)(=O)c2ccc(F)cc2)OCCCC[C@H](C)Oc2ccc(NC(=O)Nc3ccccc3)cc2C1=O,inactive
7,CC(=O)OCC(=O)NCCCOc1cccc(CN2CCCCC2)c1.Cl,inactive
8,C[C@@H]1CN([C@@H](C)CO)C(=O)c2cc(NC(=O)CCC(F)(F)F)ccc2O[C@@H](C)CCCCO[C@@H]1CN(C)C(=O)Nc1cccc2ccccc12,inactive
9,COc1c(O)cc2oc3cc(O)c(CC=C(C)C)c(O)c3c(=O)c2c1CC=C(C)C [alpha-MANGOSTIN ],active
10,CC(C)NC(=O)Nc1ccc2c(c1)C(=O)N([C@H](C)CO)C[C@H](C)[C@H](CN(C)Cc1ccccc1)OCCCC[C@H](C)O2,inactive
11,O=C(C[C@@H]1CC[C@@H]2[C@H](COC[C@H](O)CN2C(=O)c2ccccn2)O1)NC1CCC1,inactive
12,CCn1c(Cl)nc2c1c(=O)n(C)c(=O)n2C,inactive
13,C[C@@H]1CCCCO[C@@H](CN(C)S(=O)(=O)c2ccc(Cl)cc2)[C@@H](C)CN([C@@H](C)CO)C(=O)c2cc(NC(=O)NC3CCCCC3)ccc2O1,active
14,Cc1cccn2c(=O)c(-c3nn[nH]n3)cnc12,inactive
15,C[C@H](CO)N1C[C@H](C)[C@@H](CN(C)S(=O)(=O)c2ccc(Cl)cc2)OCCCC[C@H](C)Oc2ccc(NC(=O)Nc3ccc(C(F)(F)F)cc3)cc2C1=O,inactive
16,COc1ccc(NC(=O)N(C)C[C@H]2OCCCC[C@H](C)Oc3ccc(NC(=O)Nc4ccc5c(c4)OCO5)cc3C(=O)N([C@H](C)CO)C[C@@H]2C)cc1,inactive
17,Cc1ccc(S(=O)(=O)N(C)C[C@@H]2OCCCC[C@H](C)Oc3ccc(NC(=O)Nc4ccc(F)cc4)cc3C(=O)N([C@@H](C)CO)C[C@@H]2C)cc1,inactive
18,CCCCS(=N)(=O)CC[C@@H](N)C(=O)O (some centres undefined),inactive
19,CCCN(C)C[C@@H]1OCCCC[C@H](C)Oc2ccc(NC(=O)Nc3ccc(C(F)(F)F)cc3)cc2C(=O)N([C@H](C)CO)C[C@@H]1C,active
20,C[C@@H]1CCCCO[C@@H](CN(C)CC2CCCCC2)[C@@H](C)CN([C@@H](C)CO)C(=O)c2cc(NC(=O)C3CCCCC3)ccc2O1,active
21,C[C@H](CO)N1C[C@H](C)[C@H](CN(C)Cc2ccc(C(=O)Nc3ccccc3N)cc2)Oc2ccc(NC(=O)Nc3cccc4ccccc34)cc2CC1=O,active
22,C[C@H]1CN([C@@H](C)CO)C(=O)Cc2cc(NC(=O)Nc3ccccc3)ccc2O[C@H]1CN(C)Cc1ccc(-c2ccccc2)cc1,inactive
23,COc1ccc(CN2C[C@H](C)[C@H](OC)CN(C)C(=O)c3cc(NC(=O)c4nc5ccccc5s4)ccc3OC[C@@H]2C)cc1,inactive
24,COc1cc(/C=C/C(=O)N(C)CCN(C)C(=O)/C=C/c2cc(OC)c(OC)c(OC)c2)cc(OC)c1OC,inactive
25,COc1ccc(NC(=O)N(C)C[C@@H]2Oc3ccc(NC(=O)Nc4cccc5ccccc45)cc3CC(=O)N([C@H](C)CO)C[C@H]2C)cc1,inactive

row,SMILES,cytotoxicity call
1,O=C(C[C@H]1C[C@H]2c3cc(NC(=O)Nc4ccc(C(F)(F)F)cc4)ccc3O[C@H]2[C@H](CO)O1)NCCc1ccccc1,inactive
2,Cc1noc(C)c1S(=O)(=O)N(C)C[C@H]1OCCCC[C@H](C)Oc2ccc(NS(C)(=O)=O)cc2C(=O)N([C@@H](C)CO)C[C@@H]1C,inactive
3,COc1ccc(NC(=O)Nc2ccc3c(c2)C(=O)N([C@@H](C)CO)C[C@H](C)[C@H](CN(C)Cc2ccc4c(c2)OCO4)OCCCC[C@@H](C)O3)cc1,inactive
4,COC(=O)Nc1nc2cc(C(=O)c3cccs3)ccc2[nH]1,inactive
5,C[C@@H]1CN([C@H](C)CO)C(=O)Cc2cc(NC(=O)Nc3ccc(C(F)(F)F)cc3)ccc2O[C@@H]1CN(C)C(=O)Nc1ccc2c(c1)OCO2,active
6,Cc1noc(C)c1NC(=O)N(C)C[C@H]1OCCCC[C@H](C)Oc2ccc(NC(=O)CCC(F)(F)F)cc2C(=O)N([C@@H](C)CO)C[C@H]1C,inactive
7,COc1ccc(C#Cc2ccc([C@H]3[C@@H](CO)N4CCCCN(S(=O)(=O)c5cn(C)cn5)C[C@H]34)cc2)cc1,inactive
8,O=S1(=O)N[C@H](c2ccccc2)CO1,inactive
9,C[C@H](CO)N1C[C@H](C)[C@@H](CN(C)Cc2ccc(C(F)(F)F)cc2)Oc2ccc(NC(=O)Nc3ccccc3)cc2CC1=O,inactive
10,C[C@@H]1CCCCO[C@H](CN(C)CC2CC2)[C@H](C)CN([C@@H](C)CO)C(=O)c2cc(NC(=O)Nc3cccc4ccccc34)ccc2O1,inactive
11,COC(=O)Nc1nc2cc(C(=O)c3ccc(F)cc3)ccc2[nH]1,active
12,C[C@@H]1CN([C@@H](C)CO)C(=O)c2cccc(NC(=O)Nc3ccc(F)cc3)c2O[C@@H]1CN(C)C(=O)Nc1cccc2ccccc12,inactive
13,C[C@@H]1CN([C@H](C)CO)S(=O)(=O)c2ccc(-c3ccccc3F)cc2O[C@@H]1CN(C)Cc1cncnc1,inactive
14,C[C@H]1CN([C@@H](C)CO)C(=O)c2cccc(NC(=O)NC3CCCCC3)c2O[C@H]1CN(C)C(=O)Nc1ccc(C(F)(F)F)cc1,active
15,CC(C)NC(=O)N(C)C[C@@H]1Oc2ccc(NC(=O)Nc3ccc4c(c3)OCO4)cc2C(=O)N([C@H](C)CO)C[C@@H]1C,inactive
16,CCS(=O)(=O)N1C[C@]2(CCN(CC2)C(=O)c2cccnc2)c2c(n(c3cc(ccc23)OC)C)[C@H]1CO,inactive
17,C[C@@H]1CCCCO[C@@H](CN(C)C(=O)Nc2ccccc2)[C@@H](C)CN([C@H](C)CO)C(=O)c2cc(NS(=O)(=O)c3ccc(Cl)cc3)ccc2O1,inactive
18,Cc1ccc(S(=O)(=O)Nc2ccc3c(c2)CC(=O)N([C@H](C)CO)C[C@H](C)[C@H](CN(C)Cc2ccc(Cl)c(Cl)c2)O3)cc1,active
19,O=C(C[C@H]1CC[C@@H]2[C@H](COC[C@H](O)CN2S(=O)(=O)c2ccc(F)cc2)O1)N[C@H]1CCN(Cc2ccccc2)C1,inactive
20,C[C@@H]1CCCCO[C@H](CN(C)C(=O)NC2CCCCC2)[C@H](C)CN([C@@H](C)CO)C(=O)c2cc(NC(=O)Cc3ccccc3)ccc2O1,inactive
21,C[C@@H]1CN([C@H](C)CO)C(=O)c2cccc(NC(=O)C3CCOCC3)c2O[C@@H]1CN(C)S(=O)(=O)c1ccc(Cl)cc1,inactive
22,COc1ccc(NC(=O)Nc2ccc3c(c2)C(=O)N([C@@H](C)CO)C[C@@H](C)[C@@H](CN(C)Cc2ccc(C(F)(F)F)cc2)OCCCC[C@@H](C)O3)cc1,inactive
23,C[C@H]1CN([C@@H](C)CO)C(=O)c2cccc(NC(=O)c3nc4ccccc4s3)c2O[C@@H]1CN(C)C(=O)Nc1ccc(F)cc1,inactive
24,COCCOC(=O)N1C(=O)[C@@]2(c3cc(C#CC4=CCCCC4)ccc31)[C@H](C(=O)N1CCc3cc(OC)c(OC)cc3C1)[C@H]1C(=O)O[C@H](c3ccccc3)[C@H](c3ccccc3)N1[C@@H]2c1ccccc1OCCO,active
25,C[C@@H]1CCCCO[C@H](CN(C)CC2CCCCC2)[C@H](C)CN([C@H](C)CO)C(=O)c2cc(NS(=O)(=O)c3ccc(Cl)cc3)ccc2O1,inactive
